Experimental data taken from ChEMBL document CHEMBL4513149, “CO-ADD screening of MMV (CH) - MMV compounds” (2021).
Results with a measured potency or affinity are listed apart.

Legend:
Klebsiella pneumoniae = conditions: Concentration 20 uM; ASSAY_TEST Inhibition of Bacterial Growth; detection method Absorption (OD600); MEDIA CAMHB; plate type 384well; NBS; CORNING #3640; time 18 hr
Candida albicans = conditions: 20 µM
Cryptococcus neoformans = conditions: Concentration 20 uM; ASSAY_TEST Inhibition of Fungal Growth; detection method Resazurin; Absorption (OD600-OD570); plate type 384well; NBS; CORNING #3640

Question: What does the source list for `Cc1cc(C)n2nc(C(=O)Nc3cc(C(F)(F)F)ccc3N3CCOCC3)nc2n1`?
Answer: Inhibition (Klebsiella pneumoniae): 15.61%; Inhibition (Candida albicans): 5.28%; Inhibition (Cryptococcus neoformans): -4.53%

Question: With `CCCCN(CCCC)c1c(C#N)cc(S(=O)(=O)Nc2ccccc2)cc1C#N` as the compound, how does the Inhibition (Klebsiella pneumoniae) read?
Answer: The Inhibition was 5.16%.

Question: What about the Inhibition (Candida albicans) of the same compound?
Answer: Its Inhibition is 3.66%.

Question: And the Inhibition (Cryptococcus neoformans)?
Answer: Its Inhibition is -9.03%.

Question: What does the source list for `Clc1ccc(CN2CCN(C3=NCCN3)CC2)cc1Cl`?
Answer: Inhibition (Klebsiella pneumoniae): 16.63%; Inhibition (Candida albicans): 2.1%; Inhibition (Cryptococcus neoformans): -10.37%

Question: Which results are given for `COc1ccccc1CNC(=O)c1cc(C2CC2)nc2c1cnn2C(C)C`?
Answer: Inhibition (Klebsiella pneumoniae): 8.65%; Inhibition (Candida albicans): 6.8%; Inhibition (Cryptococcus neoformans): -9.25%

Question: Which results are given for `Clc1ccc(-n2cc(COc3ccnc4ccccc34)nn2)cc1`?
Answer: Inhibition (Klebsiella pneumoniae): 12.62%; Inhibition (Candida albicans): 3.14%; Inhibition (Cryptococcus neoformans): -4.84%

Question: What does the source list for `Cc1cc(C)n(-c2ccc(NC(=O)C3CCN(Cc4cnc(C)s4)CC3)cc2)n1`?
Answer: Inhibition (Klebsiella pneumoniae): 8.14%; Inhibition (Candida albicans): 2.85%; Inhibition (Cryptococcus neoformans): -6.76%

Question: Which Inhibition (Klebsiella pneumoniae) does the source give for `O=C(CN1CCOCC1)Nc1ccc2ncnc(Nc3ccc(OCc4cccc(F)c4)c(Cl)c3)c2c1` here?
Answer: The Inhibition was 11.31%.

Question: And the Inhibition (Candida albicans)?
Answer: The Inhibition was 5.94%.

Question: And the Inhibition (Cryptococcus neoformans)?
Answer: Its Inhibition is -1.06%.

Question: `FC(F)(F)c1nnc2ccc(Cl)nn12` was tested. Which Inhibition (Klebsiella pneumoniae) did it give?
Answer: The Inhibition was 7.1%.

Question: And the Inhibition (Candida albicans)?
Answer: Its Inhibition is 2.55%.

Question: And the Inhibition (Cryptococcus neoformans)?
Answer: The Inhibition was 2.75%.

Question: With `Cc1cc(C)nc(-n2nc(C)cc2Nc2ccccc2)n1` as the compound, how does the Inhibition (Klebsiella pneumoniae) read?
Answer: The Inhibition was 15.33%.

Question: And the Inhibition (Candida albicans)?
Answer: The Inhibition was 11.7%.

Question: What about the Inhibition (Cryptococcus neoformans) of the same compound?
Answer: Its Inhibition is 39.43%.

Question: Which results are given for `CCCCc1ccc(C(=O)Nc2nccc3ccccc23)nc1`?
Answer: Inhibition (Klebsiella pneumoniae): 7.3%; Inhibition (Candida albicans): 6.07%; Inhibition (Cryptococcus neoformans): -8.5%

Question: With `Nc1nccc2ccc(-c3ccc4nccn4c3)cc12` as the compound, how does the Inhibition (Klebsiella pneumoniae) read?
Answer: Its Inhibition is 18.72%.

Question: And the Inhibition (Candida albicans)?
Answer: The Inhibition was 2.07%.

Question: And the Inhibition (Cryptococcus neoformans)?
Answer: Its Inhibition is -1.17%.

Question: With `Cc1c[nH]c(CCNC(=O)c2cc(-c3ccc(Cl)cc3)cs2)n1` as the compound, how does the Inhibition (Klebsiella pneumoniae) read?
Answer: Its Inhibition is 19.09%.

Question: And the Inhibition (Candida albicans)?
Answer: The Inhibition was 2.87%.

Question: And the Inhibition (Cryptococcus neoformans)?
Answer: Its Inhibition is -12.96%.

Question: Which results are given for `Cl.O=C(Nc1ccc(N2CCNCC2)nc1)c1oc(-c2ccccc2)nc1C(F)(F)F`?
Answer: Inhibition (Klebsiella pneumoniae): 2.54%; Inhibition (Candida albicans): 2.72%; Inhibition (Cryptococcus neoformans): -3.82%

Question: Which results are given for `O=C(C(Cc1c[nH]c2ccccc12)NS(=O)(=O)c1ccc(Cl)cc1)N1CCCCC1` (stereo unspecified)?
Answer: Inhibition (Klebsiella pneumoniae): 4.11%; Inhibition (Candida albicans): 2.45%; Inhibition (Cryptococcus neoformans): -6.5%

Question: What does the source list for `N#Cc1ccc(-c2ccc(OCC(N)=O)cc2)cc1`?
Answer: Inhibition (Klebsiella pneumoniae): 5.71%; Inhibition (Candida albicans): 3.25%; Inhibition (Cryptococcus neoformans): -13.05%

Question: For `O=C1COCc2ccc(Br)cc2N1Cc1ccc(C(F)(F)F)cc1`, which Inhibition (Klebsiella pneumoniae) is on record?
Answer: Its Inhibition is 17.24%.

Question: And the Inhibition (Candida albicans)?
Answer: Its Inhibition is 8.78%.

Question: What about the Inhibition (Cryptococcus neoformans) of the same compound?
Answer: The Inhibition was -5.61%.

Question: With `O=C(NC1CC1)c1ccc(CSCc2ccccc2Cl)o1` as the compound, how does the Inhibition (Klebsiella pneumoniae) read?
Answer: Its Inhibition is 1.21%.

Question: What about the Inhibition (Candida albicans) of the same compound?
Answer: Its Inhibition is 7.77%.

Question: What about the Inhibition (Cryptococcus neoformans) of the same compound?
Answer: The Inhibition was -0.4%.

Question: How did the Inhibition (Klebsiella pneumoniae) turn out when `O=C(Cn1ccnc1[N+](=O)[O-])NCc1ccccc1` [BENZNIDAZOLE] was run?
Answer: The Inhibition was 18.48%.

Question: And the Inhibition (Candida albicans)?
Answer: Its Inhibition is 2.82%.

Question: What about the Inhibition (Cryptococcus neoformans) of the same compound?
Answer: Its Inhibition is -2.09%.

Question: What does the source list for `CCN(CC)CCCCCCNc1cc(OC)cc2c(C)ccnc12.Cc1ccc(S(=O)(=O)O)cc1`?
Answer: Inhibition (Klebsiella pneumoniae): 14.1%; Inhibition (Candida albicans): 2.19%; Inhibition (Cryptococcus neoformans): 2.4%

Question: With `CCc1ccccc1-n1c(C)cn2c3c(=O)n(C(C(=O)OC)C(C)C)c(=O)n(C)c3nc12` (stereo unspecified) as the compound, how does the Inhibition (Klebsiella pneumoniae) read?
Answer: The Inhibition was 8.42%.

Question: What about the Inhibition (Candida albicans) of the same compound?
Answer: The Inhibition was 0.33%.

Question: And the Inhibition (Cryptococcus neoformans)?
Answer: Its Inhibition is -8.91%.

Question: Which Inhibition (Klebsiella pneumoniae) does the source give for `COc1cc(Br)cc2cc(C(=O)Nc3cccc(C(F)(F)F)c3)c(=O)oc12` here?
Answer: Its Inhibition is 7.93%.

Question: What about the Inhibition (Candida albicans) of the same compound?
Answer: The Inhibition was 3.09%.

Question: What about the Inhibition (Cryptococcus neoformans) of the same compound?
Answer: Its Inhibition is -6.76%.

Question: Which results are given for `COC(=O)c1c(NC(=O)c2c(F)c(F)c(F)c(F)c2F)sc2c1CCCCC2`?
Answer: Inhibition (Klebsiella pneumoniae): 11.31%; Inhibition (Candida albicans): 6.8%; Inhibition (Cryptococcus neoformans): -13.49%

Question: `CC(C)(C(=O)Nc1ccc(F)cc1)n1cc(-c2ccccc2F)cn1` was tested. Which Inhibition (Klebsiella pneumoniae) did it give?
Answer: Its Inhibition is 12.71%.

Question: What about the Inhibition (Candida albicans) of the same compound?
Answer: The Inhibition was 7.41%.

Question: What about the Inhibition (Cryptococcus neoformans) of the same compound?
Answer: The Inhibition was -7.47%.

Question: With `COc1ccc(-c2nc(-c3cccc(NC(=O)Cc4ccc(F)cc4)c3)no2)cc1OC` as the compound, how does the Inhibition (Klebsiella pneumoniae) read?
Answer: The Inhibition was 13.72%.

Question: What about the Inhibition (Candida albicans) of the same compound?
Answer: Its Inhibition is 23%.

Question: What about the Inhibition (Cryptococcus neoformans) of the same compound?
Answer: The Inhibition was -5.03%.

Question: What does the source list for `CNc1snc(C)c1C(=O)NCCOc1ccc(OC)cc1`?
Answer: Inhibition (Klebsiella pneumoniae): 10.83%; Inhibition (Candida albicans): 3.15%; Inhibition (Cryptococcus neoformans): 1.78%

Question: Which results are given for `Cc1ccc(S(=O)(=O)N2CCN(C(=O)c3cc(-c4ccccc4)n[nH]3)CC2)cc1`?
Answer: Inhibition (Klebsiella pneumoniae): -15.32%; Inhibition (Candida albicans): 6.95%; Inhibition (Cryptococcus neoformans): -7.39%

Question: For `CCOC(=O)c1cc(-c2csc(Nc3c(C)cc(C)cc3C)n2)on1`, which Inhibition (Klebsiella pneumoniae) is on record?
Answer: The Inhibition was 16.59%.

Question: What about the Inhibition (Candida albicans) of the same compound?
Answer: Its Inhibition is 2.27%.

Question: What about the Inhibition (Cryptococcus neoformans) of the same compound?
Answer: The Inhibition was -12.46%.
